The source of these data is ChEMBL document CHEMBL3988442, “University of Dundee, Small-Polar-MMV Screening Library” (2021).

Screen size: about 53,000 compounds; about 900 (1.7%) showed an effect of 50% or more. Many of the other results were omitted from the sample, so strong results are more common in it than they were.

The subject of this test is Mycobacterium tuberculosis. Kind of test: Cornell - Phenotypic assay to identify agents that inhibit growth of Mycobacterium tuberculosis. The conditions noted are these: 10 mM as filed; unlikely as a test dose. On the set-up: scale not given: direction of the effect not stated beside the values. The test is classed as functional.
On to `c1nc(CCNc2nc(C3CC3)nc3c2CCNCC3)c[nH]1`, for which the “Percent Effect” value was 8.345%.

Turning to `CC(C)COC(=O)N1CCCN(C(C)c2nc(C(C)C)no2)CC1` (configuration not stated), the “Percent Effect” value was 10.17%.

Regarding `COCCN1C[C@H]2CCN(C(=O)c3cc(C)on3)CC[C@H]2S1(=O)=O`, the “Percent Effect” value came out at -32.34%.

For `CCOc1ccccc1C1=CCN(C(=O)C2CCN(C)C(=O)C2)CC1` (configuration not stated), the “Percent Effect” value worked out at -20.28%.

As to `Cc1nonc1OCCNC(=O)COc1ccc(F)cc1F`, the “Percent Effect” value came to 26.66%.

As to `CC(=O)N1CCN(c2cnccn2)CC(CO)C1` (configuration not stated), the “Percent Effect” value was found to be 10.91%.

For the molecule `COc1cc(CNCc2c(C)nn(C)c2N(C)C)ccn1`, the “Percent Effect” value came out at 97.38%.

With `Cc1cc(C(F)(F)F)n2nc(C3CCN(S(=O)(=O)N(C)C)CC3)cc2n1`, the “Percent Effect” value worked out at -8.533%.

Take `Cl.O=C(c1ccnc(C2CCNCC2)c1)N1CCCC1`: the “Percent Effect” value is -26.15%.

Regarding `O=C1CN(C(=O)C2CN(c3ccccc3)CCO2)CCN1` (configuration not stated), the “Percent Effect” value is listed as 14.68%.

`Cc1cccc(NC2CCN(C(=O)Nc3ccc(F)c(F)c3)CC2)n1`: the “Percent Effect” value is 108.1%.

Turning to `COc1ccncc1NCc1ccsc1`, the “Percent Effect” value came to -60.05%.

For `CC(C)c1cc(NC(=O)CN2CCC(N3CCNC3=O)CC2)on1`, the “Percent Effect” value worked out at 6.075%.

On to `Cn1cc(CN2CCC(c3cc(COc4ccc(Cl)cc4)[nH]n3)C2)cn1` (configuration not stated), for which the “Percent Effect” value amounted to 8.733%.

For `Cl.Fc1cccc(F)c1Cn1c(C2CCCNC2)cc2cccnc21` (configuration not stated), the “Percent Effect” value is given as 30.15%.

In the case of `O=C(NC1CC1)[C@H]1CN(Cc2ccccc2)C[C@@H]1C(=O)c1ccccc1`, the “Percent Effect” value is reported as 30.86%.

For the molecule `CC(C)Nc1oc(-c2ccc(S(=O)(=O)N(C)C)o2)nc1C#N`, the “Percent Effect” value stood at -45.52%.

On to `COc1ccc2nnc(C(=O)NCC3CCCC3)nc2c1`, for which the “Percent Effect” value is 39.03%.

For `O=C(NCc1ccnc(OCC2CC2)c1)C1COc2ccccc2O1` (configuration not stated), the “Percent Effect” value was 12.77%.

In the case of `N#Cc1nccnc1N1CCC(COCc2ccccc2)C1` (configuration not stated), the “Percent Effect” value turned out to be 4.332%.

With `O=C1CO[C@H]2CN(Cc3cccc4[nH]ccc34)C[C@@H]2N1C1CCOCC1`, the “Percent Effect” value turned out to be 103.3%.

With `Cc1ccn(-c2ccccc2NCc2cccnc2)n1`, the “Percent Effect” value is -17.76%.

Turning to `COC(=O)CCC(=O)N(Cc1ccc2cc[nH]c2c1)C1CC1`, the “Percent Effect” value was 90.28%.

Consider `Cc1cccc(NC(=O)C2CCc3ccccc3N2)c1.Cl` (configuration not stated), for which the “Percent Effect” value is 44.23%.

`CS(=O)(=O)CCSCc1cc(F)cc2cccnc12`: the “Percent Effect” value worked out at -6.961%.

`O=C(c1cc(-n2cnnn2)ccc1Cl)N1CCCCCC1`: the “Percent Effect” value turned out to be 22.48%.

For `CC(C)c1noc(CCNC(=O)N2CCN(c3cccs3)CC2)n1`, the “Percent Effect” value amounted to 4.976%.

As to `COc1ccc(CNC(=O)C(NC(=O)Cc2ccccc2)C(C)C)cn1` (configuration not stated), the “Percent Effect” value was -38.43%.

With `CCOCCN1CCN(CCc2nc3ccccc3c(=O)[nH]2)CC1`, the “Percent Effect” value is given as 106.8%.

Turning to `Cc1ccccc1OC1CCN(CC(=O)Nc2cn(C)nc2C)CC1`, the “Percent Effect” value was found to be 69.1%.

Turning to `CCCn1nnnc1COc1ccc(C(=O)OC)cc1OC`, the “Percent Effect” value is recorded as 7.789%.

For the molecule `Cc1nn(C)c(C)c1C1CCCN1CCCc1nc2ccccc2o1` (configuration not stated), the “Percent Effect” value is listed as 65.17%.

With `COCCn1ccc2c(NC(=O)C(C)C)cccc21`, the “Percent Effect” value is 18.08%.

For the molecule `COCCC(=O)Nc1ccnn1-c1ccccc1`, the “Percent Effect” value is -2.555%.

For the molecule `CN(C)C(=O)N1CC2(CCNCC2)c2cc(Cl)ccc21.Cl`, the “Percent Effect” value is listed as -44.55%.

With `Cc1cc(C(=O)Nc2n[nH]c(C3CC3)n2)c2c(C)nn(C)c2n1`, the “Percent Effect” value is given as 11.85%.

As to `N#Cc1ncn(Cc2c(F)cccc2Cl)n1`, the “Percent Effect” value is 3.788%.

As for `Clc1cc(CN2CCCN3CCCC3C2)c2ncccc2c1` (configuration not stated), the “Percent Effect” value is on record as 58.38%.

Consider `Cc1csc(CN2C[C@@H]3COC[C@]3(C(=O)NCc3ccco3)C2)n1`, for which the “Percent Effect” value is reported as 99.79%.

In the case of `CCN(CC)c1ccc(NC(=O)NC(C)Cn2cccn2)cn1` (configuration not stated), the “Percent Effect” value is recorded as -29.36%.

In the case of `Cn1ncnc1NCc1ccc(Cl)cc1`, the “Percent Effect” value turned out to be -4.993%.

With `CC(=O)N1CCCN(C(=O)c2cnn(-c3ccccc3Cl)c2)CC1`, the “Percent Effect” value was -28.49%.

With `N#CCCN(CCC#N)C(=O)CN1CCCC1Cc1cccc(F)c1` (configuration not stated), the “Percent Effect” value is given as 5.513%.

Take `CCc1cc(=O)[nH]c(-n2nc(C3CC3)cc2NC(=O)C2CC2)n1`: the “Percent Effect” value was found to be 108.9%.

Consider `O=C(Nc1nc2c(s1)CN(S(=O)(=O)C1CC1)CC2)c1ccc(Cl)s1`, for which the “Percent Effect” value amounted to 7.24%.

As to `O=C(c1ccc(COc2ccccc2Cl)o1)N1N=CCC1(O)C(F)(F)F` (configuration not stated), the “Percent Effect” value is given as 1.91%.

In the case of `O=C(Nc1cccnn1)NC(CCCO)c1ccccc1` (configuration not stated), the “Percent Effect” value is -8.222%.

As to `O=C(Nc1cccc(C(F)(F)F)c1)N1CCN(CCn2ccnc2)CC1`, the “Percent Effect” value came out at 98.5%.

As to `N#Cc1ccc(C(=O)O)nc1/C=C/c1cccc(F)c1`, the “Percent Effect” value was determined as 2.587%.

With `Cn1nccc1-c1ncc(-c2cc(C(=O)O)n(CC3CC3)c2)cn1`, the “Percent Effect” value stood at -21.93%.

On to `CCCN1C[C@H]2CC[C@@H]1CN(Cc1cccc(-n3cccn3)c1)C2`, for which the “Percent Effect” value is 9.471%.

Regarding `O=C(N1CCOCC1)n1cnc2ccccc21`, the “Percent Effect” value is 14.08%.

With `O=C(O)C(F)(F)F.O=S(=O)(NCC1COCc2c(-c3ccncc3)nnn2C1)C1CC1` (configuration not stated), the “Percent Effect” value is on record as 13.64%.

In the case of `O=S(=O)(NC1CCCCC12OCCO2)c1cc(Cl)cc(Cl)c1` (configuration not stated), the “Percent Effect” value is given as 16.3%.

On to `NC(=O)C1CCCN(c2ccc(CNC(=O)c3csnn3)cc2)C1` (configuration not stated), for which the “Percent Effect” value stood at -20.12%.

On to `Cc1cc(N(C)Cc2ccsc2)n2nc(C)c(C)c2n1`, for which the “Percent Effect” value turned out to be 80.58%.

As for `COCc1nc(C(=O)OCC2CCN(c3ccccc3)C2)cs1` (configuration not stated), the “Percent Effect” value is recorded as 17.1%.

As to `CCCc1nc(N2CCSCC2)c2c(n1)c(C)nn2CC`, the “Percent Effect” value was 16.49%.

Take `OC1(CN2CCCC(Cn3cncn3)C2)CCCCC1` (configuration not stated): the “Percent Effect” value was 2.144%.

Take `O=C1CCC(=O)N1CCOc1nc(-c2ccccc2Cl)no1`: the “Percent Effect” value was found to be 8.319%.

For the molecule `CCC(NC(=O)c1nn(C)cc1C(=O)O)c1ccc(C)cc1` (configuration not stated), the “Percent Effect” value is 2.527%.

`CCCN(CCc1ccccn1)C(=O)Cn1cc(C)cn1`: the “Percent Effect” value is 6.805%.

Consider `N#Cc1ncn(CCC(=O)Nc2ccccc2F)n1`, for which the “Percent Effect” value is on record as 26.46%.

Turning to `O=C1NCCCc2[nH]c(Cc3cccc(Cl)c3)nc21`, the “Percent Effect” value came to -7.355%.

Regarding `CCc1cc(=O)[nH]c2nnc(SCC(=O)OC)n12`, the “Percent Effect” value was determined as -7.031%.

On to `CCC(=O)N1CCCCC1c1nc(CN(C)C(C)=O)cc(N(C)C)n1` (configuration not stated), for which the “Percent Effect” value was 49.36%.

Take `O=C(c1ccncn1)N1C[C@H]2CCC[C@@]2(COCC2CCOCC2)C1`: the “Percent Effect” value was 2.154%.
